# Source: PubChem BioAssay
# Hits are enriched below; roughly 2.8% of the tested compounds scored in any of these assays.
# POLI inh – blocks human DNA polymerase iota activity; Q9UNA4; Pol iota fluorescent replication assay, 10 min; Potency, µM (top dose mostly 115 µM), for the others: top-dose activity, negative = inhibition, hits mostly inhibitors; hit rate 1% among 390,000; AID 588590; note: potency is the fitted concentration of half-maximal effect
#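 Fluorescent replication assay read twice, at 0 min and 10 min after adding 50 nM (final) substrate. Enzyme (10 nM) and compounds were first incubated 15 min at room temperature; enzyme-free buffer wells were negative controls.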
# Pol eta inh – DNA polymerase eta (human) inhibition. recombinant Pol eta, fluorescent DNA replication assay. Potency, µM (titrated, usually from 114 µM), inactives show at the highest dose activity change, negative = inhibition, usual class: inhibitors. hit rate 1.2% among 390,000. AID 588591; note: potency is the fitted concentration of half-maximal effect; % is set by controls: 0 for no effect and ±100 for the full control effect
#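 Pol eta at 10 nM preincubated with compounds 15 min at room temperature; reaction started with fluorescent substrate (50 nM final) and read kinetically at 0 and 10 min.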
# WRN inhibitor – inhibitors of human WRN helicase; Q14191; WRN helicase unwinding, fluorescent forked duplex, kinetic; Potency, µM (doses to about 114 µM), for inactives: top-dose activity change, negative = inhibition, hits mostly inhibitors; hit rate 0.46% among 360,000; note: potency is the fitted concentration of half-maximal effect; % is set by controls: 0 for no effect and ±100 for the full control effect; nearly all actives have a fitted effect of over 55% in size
#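 Fluorescence dequenching readout, ex 525 nm/em 598 nm, kinetic mode: forked duplex DNA (100 nM final) with adjacent fluorophore and quencher unwound by WRN (20 nM final) with 2 mM ATP. Compound preincubation 15 min, room temperature.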
# POLK inh – inhibitors of human DNA polymerase kappa. Q9UBT6. purified Pol kappa, fluorescent DNA synthesis assay, 10 min. Potency, µM (titrated, usually from 107 µM), for the others: at the top dose activity, negative = inhibition, actives largely listed as inhibitors. hit rate 0.53% among 400,000; note: potency is the fitted concentration of half-maximal effect; % is set by controls: 0 for no effect and ±100 for the full control effect
# Target sequence (Q9UBT6 whole entry, looked up): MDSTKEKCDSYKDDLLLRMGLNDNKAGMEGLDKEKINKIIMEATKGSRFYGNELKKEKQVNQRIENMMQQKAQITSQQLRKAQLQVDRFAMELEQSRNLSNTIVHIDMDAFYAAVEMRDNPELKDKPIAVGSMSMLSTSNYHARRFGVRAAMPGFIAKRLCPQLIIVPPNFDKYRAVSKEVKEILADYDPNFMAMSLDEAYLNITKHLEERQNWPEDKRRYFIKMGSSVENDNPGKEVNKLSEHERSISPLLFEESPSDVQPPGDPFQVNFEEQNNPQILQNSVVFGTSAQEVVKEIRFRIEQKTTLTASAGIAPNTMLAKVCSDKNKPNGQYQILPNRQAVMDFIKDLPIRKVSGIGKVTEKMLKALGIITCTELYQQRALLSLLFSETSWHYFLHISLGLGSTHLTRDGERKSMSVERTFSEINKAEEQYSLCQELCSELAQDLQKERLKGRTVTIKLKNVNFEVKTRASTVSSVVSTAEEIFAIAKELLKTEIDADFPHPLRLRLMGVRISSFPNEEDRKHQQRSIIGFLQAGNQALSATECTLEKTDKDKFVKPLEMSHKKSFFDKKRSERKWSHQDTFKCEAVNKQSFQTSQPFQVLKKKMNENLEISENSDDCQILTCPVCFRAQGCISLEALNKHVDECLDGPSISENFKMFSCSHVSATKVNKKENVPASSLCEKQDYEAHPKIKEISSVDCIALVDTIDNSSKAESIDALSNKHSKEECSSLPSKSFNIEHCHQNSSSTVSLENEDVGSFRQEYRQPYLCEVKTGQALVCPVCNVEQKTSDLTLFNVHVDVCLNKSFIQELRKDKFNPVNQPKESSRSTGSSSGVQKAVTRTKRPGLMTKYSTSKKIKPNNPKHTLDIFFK
#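 Readout: fluorescence, taken kinetically at 0 and 10 min. Conditions: 10 nM Pol kappa, 15 min RT compound preincubation, 50 nM substrate final. Controls: enzyme-free buffer wells.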
# PI5P4K alpha inh – inhibitors of human PI5P4K alpha; P48426; PI5P4Kalpha enzyme, ADP-Glo luminescence, 60 min; active compounds read low; max response, %; hit rate 1.2% among 330,000; active = max response of -50% or lower; inconclusive = between -30% and -50%; inactive = -30% or higher; note: value at the top dose of about 77 µM; % is set by controls: 0 for no effect and ±100 for the full control effect
#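 PI5P4Kalpha ADP-Glo assay; 5 microM ATP final; 60 min RT reaction; HEPES pH 7.4/EGTA/CHAPS, 5% DMSO; controls lacking substrate or enzyme; luminescent end-point.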
# POLB inh – inhibitors of human DNA polymerase beta. Pol beta primer extension/strand displacement, fluorescence kinetic. Potency, µM (top dose mostly 114 µM), without a hit: at the top dose activity change, negative = inhibition, hits mostly inhibitors. hit rate 1.3% among 340,000; note: potency is the fitted concentration of half-maximal effect; % is set by controls: 0 for no effect and ±100 for the full control effect
#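 Reaction started by 50 nM substrate onto compound-treated Pol beta (10 nM, 15 min preincubation, room temperature); plates read at 0 min and 10 min. Normalized concentration-effect data fitted by four-parameter Hill equation.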
# * marks the source's active call; other numbers are inactive results; ? = inconclusive; . = not tested or not shown; ! = not active in a repeat; [ ] = remark or other dose. Unless noted, calls come from the whole dose curve; as a rule, active = well fitted curve in the direction sought with a large enough effect; inconclusive = small, poorly fitted or top-dose-only effect, or another doubt; inactive = no such curve, though single readings can be large; an effect the other way counts as inactive or inconclusive.
SMILES,POLI inh,Pol eta inh,WRN inhibitor,POLK inh,PI5P4K alpha inh,POLB inh
CCCCCCCCCCCC1=C(O)C(=O)C=C(O)C1=O,?,-1%,-1%,?,-62*,.
Cc1ccc(S(=O)(=O)NCC(=O)N(CC(=O)NCC2CCCO2)Cc2ccco2)cc1 (centres undefined),21%,-12%,-3%[57.1 µM],-8%,1,13µM*
CCC(CC)c1nnc(NC(=O)Cc2cccs2)s1,-15%,79µM*,-10%,-18%,?,?
O=S(=O)(c1ccc(NC(=S)N/N=C/c2ccc(O)c(O)c2)cc1)N1CCOCC1,20µM*,-3%,-27%,?,-23,-27%
COc1ccc(Cn2c(N)c(C#N)c3nc4ccccc4nc32)cc1OC,25µM*,7%,-15%,-16%,0,34%
O=C(CSc1ncc2c(n1)-c1cc(Cl)ccc1N(Cc1ccccc1F)S2(=O)=O)Nc1cccc(C(F)(F)F)c1,-23%,-16%,.,-4%,.,26%
O=S(=O)(NCCS(=O)(=O)N1CCN(c2cccc(Cl)c2)CC1)c1ccc(F)cc1,-4%,-15%,.,1%[60.1 µM],.,-29%
O=S(=O)(Nc1nc2n(n1)C(c1ccc(F)cc1)C=C(c1ccccc1)N2)c1ccccc1 (centres undefined),30%,-9%,.,-3%,.,?
Cc1cc(C)c(Cn2c(=O)n(CCC(=O)NCc3ccc4c(c3)OCO4)c(=O)c3ccccc32)c(C)c1,7%,-17%,.,0%,.,25%
Nc1c(-c2ccc(F)c(F)c2)nc2ncccn12,.,.,5%,.,0,.
CCOC1=C2[C@H]([C@H]3C(=O)N(c4ccccc4)C(=O)[C@H]3C1)[C@@H](C(C)C)N(S(=O)(=O)c1ccc(C)cc1)[C@H]2c1ccccc1,.,.,3%,.,-1,.
Cc1nn(-c2ccccc2)c(Cl)c1/C=C1\SC(=S)NC1=O,-22%,?,-15%[11.6 µM],-2%,.,7%
O=c1[nH]c(=S)[nH]c2sccc12,104%,14%,19%,-7%,?,20%
O=C(NC12CC3CC(CC(C3)C1)C2)c1ccc(=O)oc1,18%,-3%,5%,-6%,-7,9%
CCCN(CC(=O)Nc1ccccc1C)C(=O)c1cc2ccccc2oc1=O,.,0%,3%,.,-8,.
O=c1[nH]c(=S)[nH]c2scc(-c3ccc(Br)cc3)c12,?,-5%,?,-4%,-55*,.
CC1(C)CC2(CC(c3ccccc3F)c3ccc(O)c(O)c3O2)NC(=S)N1 (centres undefined),5%,-9%,-11%,-11%,-56*,?
CN1/C(=C/c2cccc[n+]2CCO)Sc2ccccc21,45%,-13%,0%,8%,-8,?
COc1cccc(-c2nc3sc4c(c3c(=O)[nH]2)CCCCC4)c1,-15%,-12%,10%,-17%,0,7%
COc1ccc(-c2nn3c(-c4ccc(C)cc4)nnc3c3ccccc23)cc1,32%,-18%,.,?,.,3%
CC(=O)N(C)c1ccc(N=Cc2c(O)ccc3ccccc23)cc1,71µM*,-4%,-2%,-6%,1,0%
CN(C)CCCNC(=O)C[C@H]1C[C@H](C(=O)N2CCOCC2)[C@@]2(C)c3[nH]c4cc(-c5ccco5)ccc4c3CCN2C1=O,35%,-10%,-11%,13%,4,.
O=C(NCC(=O)N1CCN(c2ccccc2O)CC1)c1ccco1,79µM*,-19%,-19%,-31%,-2,-23%
COc1c2ccc(OCC/C(C)=C/C(=O)C=C(C)C)cc2nc2occc12,?,45µM*,-1%[11.6 µM],-22%,-20,.
O=S1(=O)Nc2c(cc(Cl)c3ccc(Cl)nc23)-c2ccccc21,?,.,.,79µM*,.,.
SMILES,POLI inh,Pol eta inh,WRN inhibitor,POLK inh,PI5P4K alpha inh,POLB inh
O=C1Cc2cccc(=O)c(O)c2C(=O)O1,.,8.9µM*,-20%,.,-26,.
O=C(CSc1ncnc2scc(-c3ccccc3)c12)N1CCN(Cc2ccc3c(c2)OCO3)CC1,?,?,-10%,-18%,?,16µM*
CCOC(=O)/C(C#N)=C/c1cccc(C)c1,2%,-4%,7%,-12%,-4,6%
CCN(CC)c1ccc(NC(=O)C2=CC=CN3CCS(=O)(=O)N=C23)cc1,32%,-15%,3%,8%,1,.
CCOc1cccc(/C(O)=C2/C(=O)C(=O)N(CCOC)C2c2ccco2)c1 (centres undefined),?,?,3%,-12%,-1,79µM*
COc1ccc(/C=N/NC(=O)CCC(=O)Nc2ccccc2)cc1OC,?,-2%,0%,-30%,3,?
CC1=Nc2ccc(C)cc2/C1=C/c1c(N)n2c(S(=O)(=O)C(C)C)nsc2nc1=O,?,?,?,-16%,-85*,?
CC1(C)[C@@H](O)CC[C@]2(C)[C@H]3C(=O)C=C4[C@@H]5C[C@@](C)(C(=O)O)CC[C@]5(C)CC[C@@]4(C)[C@]3(C)CC[C@@H]12,13%,-17%,-6%,34µM*!,0,11%
CCC(=O)N1CCc2cc(S(=O)(=O)NCCC(=O)Nc3ccc(CC)cc3)ccc21,3%,-16%,.,-10%,.,27%
O=C(CCc1nnc2ccc(NCc3ccco3)nn12)Nc1ccccc1F,?,?,-15%,-23%,?,?
C/C(CC(=O)Nc1ccc(Cl)c(C(F)(F)F)c1)=N\NC(=O)c1cc2ccccc2cc1O,89µM*,-8%,-11%[57.1 µM],?,?,-14%
O=C1C=CC(O)(c2cc(=O)c3c(O)cc(O)cc3o2)C=C1,6.3µM*,?,-13%[11.6 µM],-8%,?,14%
O=C(O)C1CCNCC1,-7%[58.9 µM],0%[57.1 µM],.,4%[60.1 µM],.,0%[57.1 µM]
Cc1cc(N)c2ccccc2[n+]1CCCCCCCCCCCCCC[n+]1c(C)cc(N)c2ccccc21,-123%[58.9 µM],?,.,.,.,10µM*
O=C(CNS(=O)(=O)c1ccc(Br)cc1)OCc1cc(=O)n2cc(Br)ccc2n1,.,.,.,.,.,35µM*
Cc1ccc(N=Cc2cccc(O)c2O)c(C)c1,3.5µM*,.,.,20µM*,.,10µM*
O=C1NC(=Nc2ccccc2)S/C1=C\c1ccccc1,9%,-12%,-4%,-9%,-8,-1%
C/C(=N/NC(=O)c1ccco1)c1cccc(NC(=O)c2ccc(C)s2)c1,19%,-11%,-4%[11.6 µM],89µM*,-3,3%
COc1ccc(-c2cc(-c3ccc(Cl)cc3)c(C#N)c(SCC(=O)O)n2)cc1,-14%,4%,-2%,-3%,-12,32µM*
CCCCn1c(O)c(/C=C/C=C/C=Nc2ccccc2)sc1=S,1%,-28%,-21%,?,?,?
